This passage reports inhibition results from PubChem BioAssay AID686964 (The Scripps Research Institute Molecular Screening Center, 2013).

Among all 370,000 compounds or so, about 1,100 (0.3%) were called active. For the sample, actives were picked, then their nearest neighbours and some compounds at random. A number with no mark means an inactive call. Rule as the data show it: active = inhibition above about 13%; inactive = the rest.

In the test the target is Methyl-CpG-binding domain protein 2 (Homo sapiens) (UniProt Q9UBB5). As to the kind of experiment: inhibitors of MBD2 binding to methylated DNA, primary screen, biochemical, TR-FRET, DNA-binding domain, human (AID 686964). Conditions: MBD2 binding to methylated oligonucleotide, at 4.4 µM, hits give high values. A general note: Time-resolved FRET reads energy transfer from a long-lived donor to a nearby acceptor.
Sequence of Methyl-CpG-binding domain protein 2 (Homo sapiens) (Q9UBB5 whole entry, looked up, the tested form may be a part): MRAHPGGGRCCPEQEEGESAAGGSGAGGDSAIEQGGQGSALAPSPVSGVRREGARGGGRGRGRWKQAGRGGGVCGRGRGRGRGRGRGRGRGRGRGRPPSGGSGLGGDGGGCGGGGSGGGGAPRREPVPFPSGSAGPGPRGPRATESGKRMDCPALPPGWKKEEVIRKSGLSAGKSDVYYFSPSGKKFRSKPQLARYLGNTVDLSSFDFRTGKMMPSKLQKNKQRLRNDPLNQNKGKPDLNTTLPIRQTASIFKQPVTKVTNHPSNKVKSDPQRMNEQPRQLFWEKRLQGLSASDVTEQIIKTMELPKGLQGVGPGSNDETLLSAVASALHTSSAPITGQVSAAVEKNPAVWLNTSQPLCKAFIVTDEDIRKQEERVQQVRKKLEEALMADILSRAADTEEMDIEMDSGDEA
Take `Cc1ccccc1NC(=O)CN1C(=O)N/C(=C\c2cccn2-c2cccc(C(=O)O)c2)C1=O`: the inhibition is 20.6% (active).

On to `CCOc1nc(OCC)nc(-n2cc(-c3ccccc3)nn2)n1`, for which the inhibition is -0.3%.

Take `O=C(c1n[nH]c2c1CCC2)N1CCCC(Nc2cccc(F)c2)C1` (stereo not drawn): the inhibition is 14.7% (active).

Consider `Cc1ccc(Cn2cc(COC(=O)N(C)Cc3ccccc3)nn2)cc1`, for which the inhibition is 3.5%.

Consider `CCOC(=O)CCP(=O)(O)C(O)(c1ccccc1)c1ccccc1`, for which the inhibition is 28.3% (active).

`COC(=O)c1ccc2nc(-c3ccc(Cl)cc3)c(Cc3cccc(F)c3)n2c1`: the inhibition was 2.68%.

With `COCCNC(=S)N(C)[C@H]1C[C@H]2c3[nH]c4ccccc4c3CCN2C[C@H]1[C@H](C)O`, the inhibition was -2.52%.

`COC(=O)Cc1ccc(OC2(C)CCN(Cc3ccc4c(c3)OCCO4)C2)cc1` (stereo not drawn): the inhibition was 5.04%.

As to `CCC(=O)c1c(CC)c2n3c1=CC[C@H]3CC(Br)C=2` (stereo partly drawn), the inhibition is 1.67%.

As to `CC(C)c1nc(CNC(=O)CC2C(=O)NCCN2Cc2cccc(F)c2F)cs1` (stereo not drawn), the inhibition is 24.3% (active).

`CS(=O)(=O)N(C(=O)NC(=O)NC1CCS(=O)(=O)C1)C1CCCCC1` (stereo not drawn): the inhibition was 0.13%.

In the case of `CCOc1cc(NC(=O)c2ccccc2C(=O)O)c(OCC)cc1NC(=O)c1ccccc1F`, the inhibition is 0.6%.

Regarding `CCC(=O)OCCCN1C(=O)CCC12CCC(c1ccccc1)CC2` (stereo not drawn), the inhibition is 3.38%.

As to `COc1ccc(CNC(=O)c2cc(C(=O)C3CC3)c[nH]2)cc1`, the inhibition is 1.85%.

With `Cc1cc(C)c2nc(-c3cccnc3)cc(C(=O)Nc3ccc(S(=O)(=O)Nc4onc(C)c4C)cc3)c2c1`, the inhibition is -1.74%.

Take `Cc1c(C=O)n(C)n(-c2ccccc2)c1=O`: the inhibition was 14.6% (active).

`CCCN(CC(=O)NC(=O)NC1CCCCC1)CC(=O)Nc1cc(Cl)ccc1Cl`: the inhibition is -5.45%.

`CCCNc1ncnc2sc(C)c(C)c12`: the inhibition is 1.28%.

`C[C@H](O)[C@@H]1CN2CCc3ccc(-c4ccc5c(c4)OCO5)cc3[C@@H]2C[C@@H]1N(C)C(=O)C1CCCCC1`: the inhibition is -1.38%.

`Cc1ccc(CN2CCNC(=O)C2CC(=O)NCc2csc(C(C)C)n2)cc1` (stereo not drawn): the inhibition was 0.13%.

With `O=C(CCCCCN1C(=O)C2C3C=CC(C3)C2C1=O)Nc1ccccn1` (stereo not drawn), the inhibition was -4.13%.

As for `c1nc(COc2nsnc2N2CCOCC2)cs1`, the inhibition was -0.47%.

In the case of `CSc1ccc(CNCCN2CCOCC2)cc1`, the inhibition is 2.47%.

Consider `O=C1/C(=C\c2ccc([N+](=O)[O-])cc2)CS(=O)(=O)C/C1=C/c1ccc([N+](=O)[O-])cc1`, for which the inhibition is -5.61%.

Regarding `C[C@H]1[C@H](c2ccccc2)Oc2cc(Br)ccc2S(=O)(=O)N1Cc1cccc(F)c1`, the inhibition was 8.37%.

As to `CC(C)(C)C1C/C(=C/c2ccco2)C(=O)/C(=C/c2ccco2)C1` (stereo not drawn), the inhibition is 72% (active).

As for `Cc1cccc(CN2CCN(C3CN(Cc4ccccc4)S(=O)(=O)C3)CC2)c1` (stereo not drawn), the inhibition is 1.18%.

As to `Cc1c(NS(=O)(=O)c2cccc(C(=O)Nc3ccc(SC(F)F)cc3)c2)c(=O)n(-c2ccccc2)n1C`, the inhibition is 7.59%.

For the compound `COc1ccc(S(=O)(=O)N2CCOCC2)cc1NC(=O)c1ccc(OCC(C)C)c(OC)c1`, the inhibition is 0.42%.

Take `CCn1c(SCC(=O)Nc2ccc(Br)cc2)nc2sc3c(c2c1=O)CCN(C)C3`: the inhibition was 0.05%.

Turning to `O=C(NS(=O)(=O)c1cccs1)[C@H]1O[C@@H](n2ccc(=O)[nH]c2=O)[C@H](O)[C@@H]1O`, the inhibition is 3.05%.

On to `COCCn1c(CN2CCC(Cc3ccccc3)CC2)nc2c1c(=O)n(C)c(=O)n2C`, for which the inhibition is 4.97%.

On to `CC(C)c1nc(CNC(=O)CC2C(=O)NCCN2Cc2ccoc2)cs1` (stereo not drawn), for which the inhibition is -4.85%.

Consider `c1ccc2cc3c(NCCN4CCOCC4)ccnc3cc2c1`, for which the inhibition is 15.3% (active).

Turning to `CC(OC(=O)CCC(=O)c1ccccc1)C(=O)Nc1ccc(F)cc1` (stereo not drawn), the inhibition was -0.7%.

For `O=C(CCl)NC1CCCCN(Cc2cccc(C(F)(F)F)c2)C1=O` (stereo not drawn), the inhibition is 3.06%.

With `CCn1c(=O)n2n(c1=O)[C@@]1(C=C3CCCC[C@H]32)N=C(NC(=O)c2ccccc2)N(Cc2ccccc2)[C@H]1Cc1ccccc1`, the inhibition was -2.62%.

With `CCOC(=O)C1C(=O)NCC1c1ccccc1` (stereo not drawn), the inhibition was -0.38%.

On to `Cc1ccc(Cc2cnc(N)s2)o1`, for which the inhibition was 19.8% (active).

With `COc1ccc(Cn2cc(CN3[C@@H](CC(C)C)COc4cc(Br)ccc4S3(=O)=O)nn2)cc1`, the inhibition was 0.36%.

`Cc1ccc(C(=O)NNC(=O)c2ccncc2)cc1S(=O)(=O)N1CCCCC1`: the inhibition was -3.54%.

With `CCOc1ccc(S(=O)(=O)N2CCC(C(=O)NCc3ccccn3)CC2)cc1Cl`, the inhibition was -0.81%.

Regarding `C[C@@H]1ON(C)[C@H]2C[C@H]3c4cc(N5CCOCC5)ccc4CCN3C[C@@H]12`, the inhibition is -5.34%.

Consider `CCOC(=O)N1CCN(C(=O)C[C@@H]2C(=O)N(CCc3ccc(Cl)cc3)C3=CCCC[C@]32C(=O)OCC)CC1`, for which the inhibition was -2%.

Take `O=C(c1ccc(F)cc1)c1c[nH]c(C(=O)NCc2cccnc2)c1`: the inhibition is 4.31%.

As for `O=C(CC1CCCCC1)Nc1c2c(nn1-c1ccc(F)cc1)CS(=O)(=O)C2`, the inhibition was 15.6% (active).

For `CCOC(=O)C(=O)N(Cc1ccccc1)c1ccccc1C(=O)Nc1cc(OC)ccc1OC`, the inhibition was 1%.

For `CN(CCc1ccccc1)C(=O)Cn1nc(-c2ccccc2)ccc1=O`, the inhibition was -0.03%.

For the compound `COc1ccc(-n2cc(-c3ccccc3)c3c(=S)nc[nH]c32)cc1`, the inhibition is 14% (active).

On to `COc1ccccc1C(=O)Nn1cnnc1`, for which the inhibition was 3.63%.

With `COC(=O)c1cccc(NC(=O)c2cccc(N3C(=O)CCC3=O)c2)c1`, the inhibition is 13.4% (active).

Consider `Cc1cc(C(=O)OCC(=O)Nc2nccs2)c2ccccc2n1`, for which the inhibition is 8.33%.

With `CC(=O)c1ccccc1NC(=O)COC(=O)C1COc2ccccc2O1` (stereo not drawn), the inhibition was 28.3% (active).

Regarding `O=C(NCCO)C(=O)NCC(c1ccc2c(c1)OCO2)N1CCN(c2ccc(F)cc2)CC1` (stereo not drawn), the inhibition was 0.87%.

On to `N#Cc1ccccc1CN1C(=O)S/C(=C/c2cccn2-c2cccc(C(=O)O)c2)C1=O`, for which the inhibition was 10.6%.

Consider `O=c1ccc2c(-c3ccccc3S(=O)(=O)O)c3ccc(O)c(O)c3oc-2c1O`, for which the inhibition was 97.2% (active).

Turning to `CC(=O)N1C[C@@H](CO)[C@@H](N(C)C(=O)C(C)(C)C)C[C@H]1c1ccccc1Br`, the inhibition is 2.89%.

As to `COCCNC(=S)c1ccc(OC)cc1`, the inhibition was 0.26%.

For the compound `O=C(CSc1nncn1-c1cccnc1)N1CCOCC1`, the inhibition is 2.16%.

As to `C=CCN(Cc1ccc2c(c1)OCO2)C(C#CC1CC1)C(C)(C)C` (stereo not drawn), the inhibition was 3.04%.

With `Cc1cccc(N2CCN(Cc3c(C)n(C)n(-c4ccccc4)c3=O)CC2)c1C`, the inhibition is 1.05%.

Consider `CC1CCCCC1NC(=O)c1cn(C)c2ccc(S(=O)(=O)N3CCOCC3)cc2c1=O` (stereo not drawn), for which the inhibition was 0.43%.

Turning to `COc1ccc(Cn2cc(COC(=O)N(C)Cc3ccccc3)nn2)cc1`, the inhibition is 1.89%.

Turning to `CCc1c(-c2ccc(F)cc2)ncn1Cc1cccc(-c2ccccc2)c1`, the inhibition is 1.61%.

With `O=C(Nc1cc(Cl)cc(Cl)c1)OCCN1CCCC12CCC(c1ccccc1)CC2` (stereo not drawn), the inhibition was -4.82%.

`O=P(c1cccs1)(c1cccs1)c1cccs1`: the inhibition was 0.79%.

With `CCOC(=O)c1sc(NC(=O)CCN2CCOCC2)c(C(=O)OCC)c1C`, the inhibition was 28.4% (active).

`COc1ccccc1C(=O)NNC(=O)CCN1C(=O)/C(=C\c2ccccc2)SC1=S`: the inhibition was 13.2% (active).

In the case of `CCC[C@H]1C(=O)CC[C@@]23CCCN2C(=O)CCC[C@@H]13`, the inhibition was -0.46%.

As to `O=c1[nH]cnc2c1c(-c1ccccc1)cn2-c1ccc(F)cc1`, the inhibition was 4.57%.

Regarding `C[C@@H]1CN([C@@H](C)CO)C(=O)c2cccc(NC(=O)Nc3cccc4ccccc34)c2O[C@H]1CN(C)S(=O)(=O)c1ccccc1F`, the inhibition is -5.98%.

For the compound `COc1ccc(C2Nc3ccccc3C(=O)N2Cc2cccs2)cc1COc1c(C)cccc1C` (stereo not drawn), the inhibition is -1.94%.

Consider `Cc1ccc(S(=O)(=O)Cn2nnnc2CN2CCN(Cc3ccc4c(c3)OCO4)CC2)cc1`, for which the inhibition is 0.18%.

Consider `COc1ccc(-n2c(C)cc(C(=O)CSc3nnc(-c4cccs4)o3)c2C)cc1`, for which the inhibition is 15.1% (active).

For the compound `Cc1ccccc1NC(=O)c1ccc(COc2ccc3c(C)cc(=O)oc3c2)cc1`, the inhibition was 5.18%.

Regarding `Cc1cccc(NC(=O)C[C@H]2CC[C@H]3[C@@H](COc4ccc(NC(=O)Nc5ccccc5)cc4C(=O)N3C)O2)c1`, the inhibition was 14.6% (active).

With `COc1ccc(CCNC(=O)CN(c2ccccc2)S(=O)(=O)c2ccccc2)cc1`, the inhibition was 2%.

For the compound `COC(=O)[C@@H]1CC(O)CN1C(=O)C12CC3CC(CC(C3)C1)C2` (stereo partly drawn), the inhibition is 2.14%.

As to `CCN(CC)S(=O)(=O)c1cc(C(=O)Nc2ccccn2)ccc1C`, the inhibition is 2.21%.

For the compound `CCN1CCN(C(=O)N(Cc2ccc(Cl)cc2)S(=O)(=O)c2ccc(C)cc2)CC1`, the inhibition was 2.19%.

Take `Cc1cc(Cl)ccc1N1C(=O)CC(SCCC(=O)O)C1=O` (stereo not drawn): the inhibition is 2.13%.

For `NC(=O)c1ncn([C@@H]2O[C@H](C(=O)O)[C@@H](O)[C@H]2O)n1`, the inhibition is 2.1%.

Take `CCCC1CCC2(CCCN2CCOC(=O)NCc2ccccc2)CC1` (stereo not drawn): the inhibition was 3.95%.

With `CCOC(=O)C1CCN(C(=O)C(C)(C)NC(=O)Nc2ccc(F)c(F)c2)CC1`, the inhibition was -0.53%.

For `CCN(C(=O)[C@@H](C1CC1)[C@@H](O)c1ccc2ccccc2c1)c1ccccc1`, the inhibition was 3.52%.

Take `COCCNC(=O)Nc1ccc2nc(-c3ccco3)c(-c3ccco3)nc2c1`: the inhibition was 53.7% (active).

`COc1cc(NC(=O)C2CCCN(S(=O)(=O)c3ccc(C(C)(C)C)cc3)C2)cc(OC)c1` (stereo not drawn): the inhibition is -0.54%.

On to `COC(=O)C[C@@H]1CC[C@@H]2[C@@H](COc3ccc(NC(=O)Nc4ccc(F)c(F)c4)cc3C(=O)N2C)O1`, for which the inhibition is -6.09%.

The term inhibition denotes the drop in the measured response relative to a control, in per cent.
